# Where “and” joins values, the source holds several entries; their conditions need not be identical. Equal entries are not always repeated. A structure can be active in one record and inactive in another. Calls of active or inactive are those of the source. A call without a number means that no potency is given here. Unless noted, calls follow the shape of the dose curve; as a rule, active = well fitted curve in the direction sought with a large enough effect in the repeat runs; inconclusive = weak or mixed curves; inactive = no such curve, though single readings can be large; an effect the other way counts as inactive or inconclusive.
# Columns and labels:
# [1] = qHTS assay to identify small molecule antagonists of the thyroid receptor (TR) signaling pathway - cell viability counter screen (AID 743064); also: nearly all actives have a fitted effect of over 50% in size; also: potency is read from the fitted curve at half-maximal effect
# Method in brief: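 CellTiter-Fluor readout, 30 min at 37 °C/5% CO2, following 23.5 h incubation of GH3.TRE-Luc cells with test compound and 1 nM T3 (final).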
# [2] = qHTS assay to identify small molecule antagonists of the thyroid receptor (TR) signaling pathway (AID 743065); also: nearly all actives have a fitted effect of over 55% in size; also: potency is read from the fitted curve at half-maximal effect
# Method in brief: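 GH3.TRE-Luc rat pituitary cells carrying two TR response elements driving luciferase were plated for 4 h, given compound plus 1 nM T3 (final), and incubated 23.5 h at 37 C. ONE-Glo luminescence measured reporter inhibition; CellTiter-Fluor fluorescence tracked cytotoxicity.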
# [3] = tested on: thyroid hormone receptor (rat, GH3 cells); assay: qHTS assay to identify small molecule agonists of the thyroid receptor (TR) signaling pathway (AID 743066; calls by dose curve)
# [4] = target: Estrogen receptor (Homo sapiens) (UniProt P03372); assay: qHTS assay to identify small molecule antagonists of the estrogen receptor alpha (ER-alpha) signaling pathway (AID 743069; active = well fitted curve in the direction sought with a large enough effect in the signal ratio in the repeat runs, not every such curve was filed as active; inconclusive = weak or mixed curves, or effect the other way; inactive = no such curve, though single readings can be large or run the other way; the % refers to the signal ratio; also: potency is read from the fitted curve at half-maximal effect)
# Method in brief: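 A 17beta-estradiol challenge was applied right after compound transfer to ER-alpha-UAS-bla HEK293 cells previously kept in charcoal-stripped serum. Plates stood 18 hr at 37C and 5% CO2; fluorescence was read following 2 hr FRET substrate loading at room temperature.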
# [5] = target: Estrogen receptor (Homo sapiens) (UniProt P03372); assay: qHTS assay to identify small molecule agonists of the estrogen receptor alpha (ER-alpha) signaling pathway (AID 743075; calls by dose curve;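 also: HEK293 GripTite cells with ER-alpha and UAS-driven beta-lactamase reporter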; also: potency is read from the fitted curve at half-maximal effect)
# [6] = target: Estrogen receptor (Homo sapiens) (UniProt P03372); assay: qHTS assay to identify small molecule agonists of the estrogen receptor alpha (ER-alpha) signaling pathway using the BG1 cell line (AID 743079); also: nearly all actives have a fitted effect of over 20% in size; also: potency is read from the fitted curve at half-maximal effect
# [7] = qHTS assay to identify small molecule antagonists of the estrogen receptor alpha (ER-alpha) signaling pathway using the BG1 cell line (AID 743080; calls by dose curve;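 also: BG1 cells stimulated with 17beta-estradiol alongside compound; series mostly up to about 70 µM; nearly all actives have a fitted effect of over 25% in size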)
# Method in brief: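 Readout is ONE-Glo luminescence, taken 30 min at room temperature after reagent addition, preceded by a CellTiter-Fluor viability read; BG1-Luc-4E2 cells had received compound and 17beta-estradiol for 21.5 h at 37 C.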
# [8] = qHTS assay to identify small molecule antagonists of the estrogen receptor alpha (ER-alpha) signaling pathway using the BG1 cell line - cell viability counter screen (AID 743081);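 also: compound given together with 17beta-estradiol as the ER stimulus; series mostly up to about 70 µM; nearly all actives have a fitted effect of over 45% in size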
# Aromatase (Homo sapiens) = Aromatase (Homo sapiens) (UniProt P11511); assay: qHTS assay to identify aromatase inhibitors (AID 743083); also: nearly all actives have a fitted effect of over 55% in size; also: potency is read from the fitted curve at half-maximal effect
# [9] = qHTS assay to identify small molecule antagonists of the estrogen receptor alpha (ER-alpha) signaling pathway - cell viability counter screen (AID 743074; calls by dose curve;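 also: HEK293 cells carrying ER-alpha-UAS-bla reporter stimulated with 17beta-estradiol; nearly all actives have a fitted effect of over 45% in size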)
# Estrogen receptor (Homo sapiens), sequence (P03372 whole entry, looked up): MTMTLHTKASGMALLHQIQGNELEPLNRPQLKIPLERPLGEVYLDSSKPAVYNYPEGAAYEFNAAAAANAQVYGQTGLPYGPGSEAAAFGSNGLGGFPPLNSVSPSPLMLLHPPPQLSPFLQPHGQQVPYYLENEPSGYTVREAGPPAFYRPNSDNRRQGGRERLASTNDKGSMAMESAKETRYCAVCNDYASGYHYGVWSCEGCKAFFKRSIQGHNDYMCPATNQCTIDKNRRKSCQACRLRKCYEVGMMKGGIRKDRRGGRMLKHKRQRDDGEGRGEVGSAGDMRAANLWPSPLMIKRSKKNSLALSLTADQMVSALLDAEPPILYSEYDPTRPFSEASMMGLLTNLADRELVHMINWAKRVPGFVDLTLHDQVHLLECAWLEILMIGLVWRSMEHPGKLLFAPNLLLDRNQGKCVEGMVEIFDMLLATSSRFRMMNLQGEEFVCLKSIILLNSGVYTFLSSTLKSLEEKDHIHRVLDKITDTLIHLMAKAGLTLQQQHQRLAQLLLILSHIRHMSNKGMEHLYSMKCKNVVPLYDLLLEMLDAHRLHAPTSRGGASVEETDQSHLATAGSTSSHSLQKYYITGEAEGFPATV
# Aromatase (Homo sapiens), sequence (P11511 whole entry, looked up): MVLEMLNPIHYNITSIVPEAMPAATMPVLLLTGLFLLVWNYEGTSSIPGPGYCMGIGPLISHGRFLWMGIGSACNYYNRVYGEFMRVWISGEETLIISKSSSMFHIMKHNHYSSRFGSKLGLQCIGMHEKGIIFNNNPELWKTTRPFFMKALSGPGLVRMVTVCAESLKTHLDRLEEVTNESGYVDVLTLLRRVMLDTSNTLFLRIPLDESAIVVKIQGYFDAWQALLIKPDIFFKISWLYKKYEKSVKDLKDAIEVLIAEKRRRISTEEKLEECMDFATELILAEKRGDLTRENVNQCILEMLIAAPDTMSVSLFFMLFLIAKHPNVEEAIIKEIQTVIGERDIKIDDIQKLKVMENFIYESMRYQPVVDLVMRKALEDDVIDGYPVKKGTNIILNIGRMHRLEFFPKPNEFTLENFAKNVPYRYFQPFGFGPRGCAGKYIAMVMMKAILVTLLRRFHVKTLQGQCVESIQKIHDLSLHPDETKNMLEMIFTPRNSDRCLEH
Structure (SMILES),Potency [1],Potency [2],outcome [3],Potency [4],Potency [5],Potency [6],outcome [7],Potency [8],Potency (Aromatase (Homo sapiens)),outcome [9]
O=C(O)c1ccc(C(=O)O)c(C(=O)O)c1,inactive,inactive,inactive,inactive,inactive,inactive,inactive,inactive,inactive,–
CCCCCCCCCCCC(=O)OC,inactive,inactive,inactive,inactive,inactive,inactive,inactive,inactive,inactive,inactive
CCOCC(=O)O,inactive,inactive,inactive,inactive,inactive,inactive,inactive,inactive,inactive,inactive
COc1ccc(N)c(C)c1,inactive,inactive,inactive,inactive,inactive,–,inactive,inactive,inactive,inactive
CCNC(=S)NCC,inactive,inactive,inactive,inactive,inactive,inactive and 54.5 µM (active),inactive,inactive,inactive,inactive
CN(C)CCOC(=O)COc1ccc(Cl)cc1,inactive,inactive,inactive,–,–,–,–,inactive,inactive,inactive
Nc1ccc(Cl)c(N)c1,inactive,inactive,inactive,–,inactive,inactive,inactive,inactive,inactive,inactive
CCNc1cccc(C)c1,inactive,inactive,inactive,inactive,inactive,inactive,inactive,inactive,inactive,inactive
NC(=S)NNC(N)=S,inactive,inactive,inactive,–,–,–,–,inactive,inactive,inactive
COc1cc(OC)c(C(=O)CCCN2CCCC2)c(OC)c1,inactive,inactive,inactive,–,–,–,–,inactive,inactive,inactive
COCCOC(=O)c1ccccc1C(=O)OCCOC,inactive,inactive,inactive,–,–,–,–,inactive,inactive,inactive
Clc1ccccn1,inactive,inactive,inactive,–,–,–,–,inactive,–,inactive
CCCCCCO,inactive,inactive,inactive,inactive,inactive,–,inactive,inactive,inactive,inactive
c1ccc2c(c1)Cc1ccccc1-2,inactive,inactive,inactive,inactive,inactive,inactive,inactive,inactive,inactive,inactive
CCCCOC(=O)c1ccc(N)cc1,inactive,21.1 µM (active) and 21.4 µM (active),inactive,24.2 µM [inconclusive] (active),inactive,23.7 µM (active) and 33.9 µM (active),–,inactive,inactive,inactive
CC(=O)c1ccc(O)cc1,inactive,inactive,inactive,–,inactive,inactive,inactive,inactive,inactive,inactive
CCCCCCCO,inactive,inactive,inactive,inactive,inactive,inactive,inactive,inactive,inactive,inactive
CCCCCCCCCCO,inactive,inactive,inactive,inactive,inactive,inactive,inactive,inactive,inactive,inactive
CC1(C)NC(=O)NC1=O,inactive,inactive,inactive,inactive,inactive,inactive,inactive,inactive,inactive,inactive
COC(=O)CCCC(=O)OC,inactive,inactive,inactive,–,–,–,–,inactive,–,inactive
CCCCCCCCCCCCCCCC(=O)OC(C)C,inactive,inactive,inactive,–,–,–,–,inactive,–,inactive
CC(C)=CCl,inactive,inactive,inactive,inactive,49.6 µM [inconclusive] (active) and inactive,17.4 µM (active) and inactive,inactive,inactive,inactive,–

Structure (SMILES),Potency [1],Potency [2],outcome [3],Potency [4],Potency [5],Potency [6],outcome [7],Potency [8],Potency (Aromatase (Homo sapiens)),outcome [9]
CC1(C)OC[C@@H]2O[C@@]3(C(=O)O)OC(C)(C)O[C@H]3[C@@H]2O1,inactive,inactive,inactive,–,–,–,–,inactive,inactive,inactive
CC(C)OC(=O)COc1ccc(Cl)cc1Cl,inactive,inactive,inactive,inactive,inactive,inactive,inactive,inactive,inactive,inactive
N[C@H](Cc1c[nH]c2ccccc12)C(=O)O,inactive,inactive,inactive,–,–,–,–,inactive,inactive,inactive
O=[N+]([O-])c1ccc2nc[nH]c2c1,inactive,inactive,inactive,inactive,inactive,inactive,inactive,inactive,inactive,–
CCCCCCCCCCCCCCCCO,inactive,inactive,inactive,inactive,inactive,inactive,inactive,inactive,inactive,inactive
CC(C)CC(=O)CC(C)CC(C)C (stereo not given),inactive,inactive,inactive,–,–,–,–,inactive,inactive,inactive
C=Cc1ccc(C)cc1,–,inactive,inactive,–,–,–,–,inactive,inactive,–
CN1C(=O)CC[C@H]1c1cccnc1,inactive,–,–,–,–,–,–,inactive,inactive,inactive
CC(C)OP(=O)(CP(=O)(OC(C)C)OC(C)C)OC(C)C,–,inactive,inactive,–,inactive,inactive,inactive,inactive,inactive,inactive
COc1ccc(CCC(C)=O)cc1,inactive,inactive,inactive,–,–,–,–,inactive,inactive,inactive
COc1ccc(OC)cc1,inactive,–,–,inactive,inactive,inactive,inactive,inactive,inactive,–
C=C(C)[C@H]1CC=C(C)C(=O)C1,inactive,inactive,inactive,–,–,–,–,inactive,inactive,inactive
CN(C)c1ccc(Cc2ccc(N(C)C)cc2)cc1,inactive,inactive,inactive,–,–,–,–,inactive,inactive,inactive
CC(O)CC(C)(C)O (stereo not given),inactive,inactive,inactive,–,–,–,–,inactive,inactive,–
CCOC(=O)n1ccn(C)c1=S,–,–,–,inactive,inactive,inactive,inactive,inactive,inactive,inactive
O=C1c2ccccc2CCc2ccccc21,–,inactive,inactive,–,–,–,–,inactive,inactive,inactive
O=C1C(c2[nH]c3ccccc3c2O)=Nc2ccccc21,inactive,inactive,inactive,–,–,–,–,inactive,inactive,inactive
CN/C(=C\[N+](=O)[O-])NCCSCc1csc(CN(C)C)n1,inactive,inactive,inactive,–,–,–,–,inactive,inactive,inactive
NCCNCCN,inactive,inactive,inactive,–,–,–,–,inactive,inactive,inactive
C[C@]12CCC(=O)C=C1CC[C@@H]1[C@@H]2[C@@H](O)C[C@@]2(C)[C@H]1CC[C@]2(O)C(=O)CO,inactive,inactive,inactive,–,–,–,–,inactive,inactive,inactive
COC(=O)c1cccnc1,inactive,inactive,inactive,–,–,–,–,inactive,inactive,inactive
NCCCCCCN,inactive,inactive,inactive,–,–,–,–,inactive,inactive,inactive

Structure (SMILES),Potency [1],Potency [2],outcome [3],Potency [4],Potency [5],Potency [6],outcome [7],Potency [8],Potency (Aromatase (Homo sapiens)),outcome [9]
c1ccc(Oc2ccccc2)cc1,inactive,inactive,inactive,–,–,–,–,inactive,inactive,inactive
N#Cc1ccccc1,inactive,inactive,inactive,–,–,–,–,inactive,inactive,inactive
CCO[Si](CCCN)(OCC)OCC,inactive,–,–,inactive,inactive,inactive,inactive,inactive,inactive,inactive
O=C(O)Cn1c(=O)n(Cc2ccc(Br)cc2F)c(=O)c2ccc(Cl)cc21,–,inactive,inactive,inactive,inactive,inactive,inactive,–,inactive,inactive
CC(C)(C#N)c1cc(Cn2cncn2)cc(C(C)(C)C#N)c1,–,–,–,–,–,–,–,inactive,–,inactive
Cc1ccc(C(C)C)c(O)c1,61.1 µM (active),–,inactive,inactive,inactive,inactive,inactive,inactive,inactive and 54.5 µM (active),inactive
CCCCCCCCCCN,inactive,inactive,inactive,–,–,–,–,inactive,inactive,–
COc1ccccc1OCC(O)CO (stereo not given),inactive,inactive,inactive,–,–,–,–,inactive,inactive,inactive
C=CC[N+](C)(C)CC=C,inactive,inactive,inactive,–,–,–,–,inactive,inactive,inactive
O=C(O)CCCCCCCCC(=O)O,inactive,inactive,inactive,–,–,–,–,inactive,inactive,inactive
CCOC(=O)c1ccc(N)cc1,inactive,inactive,inactive,–,–,–,–,inactive,inactive,inactive
CC(C)CCCCCCCOC(=O)CCCCC(=O)OCCCCCCCC(C)C,inactive,inactive,inactive,–,–,–,–,inactive,inactive,inactive
CCOCCOCCOCCO,inactive,inactive,inactive,–,–,–,–,inactive,inactive,inactive
CC(=O)OC1CC(C)OC(C)O1 (stereo not given),inactive,inactive,inactive,–,–,–,–,inactive,inactive,inactive
CCCOC(=O)c1ccccc1,inactive,inactive,inactive,–,–,–,–,inactive,inactive,inactive
COc1ccc(C)cc1N,–,inactive,inactive,inactive,inactive,inactive,inactive,inactive,inactive,inactive
CCNc1ccccc1,inactive,inactive,inactive,–,–,–,–,inactive,inactive,inactive
C=CCc1ccc(OC)c(OC)c1,inactive,inactive,inactive,–,–,–,–,inactive,inactive,inactive
CC(CCl)OP(=O)(OC(C)CCl)OC(C)CCl (stereo not given),–,–,–,inactive,inactive,inactive,inactive,inactive,inactive,inactive
OCc1cccc(Oc2ccccc2)c1,inactive,inactive,inactive,–,–,–,–,inactive,inactive,inactive
O=S(=O)(O)c1ccccc1,inactive,inactive,inactive,–,–,–,–,inactive,inactive,inactive

# — PubChem BioAssay (Tox21)
